# Hits are enriched below; roughly 21% of the tested compounds scored in any of these assays.
# IL1B secr inh = qHTS for Inhibitors of Inflammasome Signaling: IL-1-beta AlphaLISA Primary Screen; THP-1 LPS/ATP IL-1B secretion, AlphaLISA, 16 h; active compounds read low; activity change, % at 57.5 µM; 360,000 compounds, 4.7% hits; AID 743279, 2014; in the data active = activity change below about -50%; inconclusive = mostly about -30% to -49%
#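 Secreted IL-1B measured by AlphaLISA bead assay after 16 h compound exposure of THP-1 cells; compounds (final up to 57.5 uM) added 1 h before LPS (250 ng/mL) and ATP (1.25 mM) stimulation; lower signal means less secretion.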
# RORg inh = qHTS for inhibitors of ROR gamma transcriptional activity. Nuclear receptor ROR-gamma (Mus musculus), P51450. Drosophila S2 Gal4-RORgamma UAS-luciferase reporter, 20 h. Potency, µM (series often up to 53.6 µM), for inactives: at the highest dose activity change, negative = inhibition, hits mostly inhibitors. 310,000 compounds, 5.4% hits; also: potency is read from the fitted curve at half-maximal effect; nearly all actives have a fitted effect of over 60% in size
# Target sequence (P51450 whole entry, looked up, the tested form may be a part): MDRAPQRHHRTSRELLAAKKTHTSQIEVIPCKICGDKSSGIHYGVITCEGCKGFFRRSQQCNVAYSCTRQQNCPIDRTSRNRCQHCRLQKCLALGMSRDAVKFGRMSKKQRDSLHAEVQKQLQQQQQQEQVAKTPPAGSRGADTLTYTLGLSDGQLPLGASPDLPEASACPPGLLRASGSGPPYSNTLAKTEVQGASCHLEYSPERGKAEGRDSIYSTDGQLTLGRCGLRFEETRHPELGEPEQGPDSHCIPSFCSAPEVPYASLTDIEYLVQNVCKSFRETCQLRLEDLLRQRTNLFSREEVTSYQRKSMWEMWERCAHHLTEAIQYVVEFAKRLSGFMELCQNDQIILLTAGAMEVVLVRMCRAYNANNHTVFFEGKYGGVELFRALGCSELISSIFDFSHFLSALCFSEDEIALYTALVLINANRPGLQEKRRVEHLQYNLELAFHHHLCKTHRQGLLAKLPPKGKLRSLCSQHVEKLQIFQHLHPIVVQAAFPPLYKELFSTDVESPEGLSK
#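 Stable Schneider cell line, Gal4 DNA-binding domain fused to ROR gamma, UAS-luciferase. Cmpd 1 hr RT → CuSO4 700 uM final → 20 hr RT → luciferase reagent 10 min → luminescence.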
# DT40 TDP1 no CPT = qHTS for Inhibitors of human tyrosyl-DNA phosphodiesterase 1 (TDP1): qHTS in cells in absence of CPT; DT40 Tdp1-/- hTDP1 cells, no CPT, ATP luminescence, 48 h; Potency, µM (series often up to 46.2 µM), without a hit: top-dose activity change, negative = growth inhibition, usual class: inhibitors; 420,000 compounds, 15% hits; also: potency is read from the fitted curve at half-maximal effect; nearly all actives have a fitted effect of over 55% in size
#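 Compound effects on proliferation are scored in DT40 Tdp1-/-;hTDP1 cells in the absence of CPT. ATP levels (CellTiter-Glo luminescence) are recorded after a ≥48 hr, 37 °C incubation.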
# DT40 TDP1 CPT = qHTS for Inhibitors of human tyrosyl-DNA phosphodiesterase 1 (TDP1): qHTS in cells in presence of CPT | chicken DT40 Tdp1-/-;hTDP1 cells + 20 nM CPT, ATP luminescence, 48 h | 420,000 compounds, 12% hits | AID 686979, 2013 | Potency, µM (top dose mostly 46.2 µM), for inactives: at the top dose activity change, negative = growth inhibition, actives largely listed as inhibitors; also: potency is read from the fitted curve at half-maximal effect; nearly all actives have a fitted effect of over 55% in size
#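 Cell growth measured by CellTiter-Glo luminescence after a minimum 48 h, 37 C compound exposure with 20 nM CPT in Tdp1-knockout DT40 cells stably expressing hTDP1, seeded 400/well; qHTS titration format.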
# ELG1 repair inh = qHTS screen for small molecules that inhibit ELG1-dependent DNA repair in human embryonic kidney (HEK293T) cells expressing luciferase-tagged ELG1. HEK293T ELG1-luciferase reporter, luminescence, 16 h; DNA damage induced by 5-fluorouridine. Potency, µM (titrated, usually from 46.1 µM), for inactives: at the highest dose activity change, negative = inhibition, hits mostly inhibitors. 330,000 compounds, 2.3% hits. AID 504467, 2011; also: potency is read from the fitted curve at half-maximal effect; nearly all actives have a fitted effect of over 55% in size
#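 HEK293T cells expressing luciferase-tagged ELG1 (2,000/well) received 5-Fluorouridine plus compound or DMSO for 16 hr at 37 °C. Luciferase was read by ONE-Glo luminescence after 30 min at room temperature.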
# Gal4-VP16 FLuc = VP16 counterscreen qHTS for inhibitors of ROR gamma transcriptional activity; Drosophila S2 Gal4-VP16 UAS-luciferase, luminescence, 20 h; Potency, µM (series often up to 53.6 µM), without a hit: at the top dose activity, negative = inhibition, actives largely listed as inhibitors; 310,000 compounds, 3.5% hits; AID 2546, 2010;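 also: Gal4-VP16 expression switched on by copper sulfate through the metallothionein promoter; potency is read from the fitted curve at half-maximal effect; nearly all actives have a fitted effect of over 50% in size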
# Starred values were filed as active, the others as inactive; ? = inconclusive; . = not tested or not shown; [ ] = dose if it differs, or a comment. Unless noted, calls follow the shape of the dose curve; as a rule, active = well fitted curve in the direction sought with a large enough effect; inconclusive = small, poorly fitted or top-dose-only effect, or another doubt; inactive = no such curve, though single readings can be large; an effect the other way counts as inactive or inconclusive. % is scaled to controls: 0 for no effect and ±100 for the full control effect.
SMILES,IL1B secr inh,RORg inh,DT40 TDP1 no CPT,DT40 TDP1 CPT,ELG1 repair inh,Gal4-VP16 FLuc
CC1(O)CC2C(CC1O)C2(C)C (centres undefined),.,-9.6%,-37.2%,-3.0%,.,4.4%
C#CC[N+]1(CC#Cc2ccccc2)CCCCC1,11.0,-6.7%,16.4µM*,16.4µM*,-3.9%,8.4%
Cc1nc([N+](=O)[O-])cn1-c1ccc([N+](=O)[O-])cc1,.,.,-3.4%,13.6%,.,.
CC(Nc1cccc([N+](=O)[O-])c1)C(=O)Nc1ccc(S(=O)(=O)N2CCCC2)cc1 (centres undefined),?,.,14.6µM*,14.6µM*,?,.
CC(C)(C)NC(=O)C(c1ccc(F)cc1)N(Cc1ccco1)C(=O)CCC(=O)Nc1nccs1 (centres undefined),-1.4,?,-25.9%,-24.5%,3.1%,-7.6%
Cc1cccc(NC(=O)CSCC(=O)N2CCN(c3cccc(C(F)(F)F)c3)CC2)c1,28.0,.,?,?,12.8%,.
CCCCCCN1C[C@@H](n2cc(COC(=O)c3ccccc3)nn2)[C@H](O)C[C@@H]1c1ccccc1,24.7,.,?,?,.,.
NC(=S)NN=C1CCSCC1,-9.0,.,-20.2%,-0.4%,.,.
Cc1cc(C)cc(NC(=O)CSc2nc3c(c(=O)n2C)SC(C)C3)c1 (centres undefined),7.8,17.8%,-22.0%,-28.5%,8.3%,2.7%
CN1CCN(c2ccc(-c3nc(-c4ccccc4)no3)cc2[N+](=O)[O-])CC1,.,.,14.6µM*,?,.,.
COc1ccc(NC(=O)CN(c2ccccc2OC)S(=O)(=O)c2cccs2)cc1Cl,-6.4,.,14.6µM*,?,?,.
COc1ccc(CN2C(=O)c3cccc4cccc(c34)C2=O)cc1,22.1,22.2%,-4.4%,-18.7%,-3.1%,-17.5%
Cn1cc(CNC(=O)c2cc(COc3ccc4c(c3)CCCC4)on2)cn1,-8.4,?,14.6µM*,?,-26.8%,-7.3%
COC(=O)Cn1c(CN(C)Cc2ccccc2)nc2c1c(=O)n(C)c(=O)n2C,64.0,?,?,?,-12.5%,12.6µM*
OCCN1CCN(Cc2ccc3c(c2)CN(Cc2ccc4ccccc4c2)CCO3)CC1,.,.,-14.1%,-6.1%[9.04 µM],.,.
C=CCN(C(=O)C1=NN(C2CCS(=O)(=O)C2)C(=O)CC1)c1nc(-c2ccc([N+](=O)[O-])cc2)cs1 (centres undefined),-55.4*,8.9%,18.4µM*,-1.5%,?,25.0%
CCOc1ccc(C(=O)c2cn(CC(=O)Nc3ccc4c(c3)OCO4)c3ccc(OCC)cc3c2=O)cc1,.,.,3.26µM*,?,.,.
CCOC(=O)c1ccc(NC(=O)Cn2nc(C)c3nn(-c4ccc(Cl)cc4)c(C)c3c2=O)cc1,.,.,?,-20.5%,.,.
CC(Nc1ccc(S(=O)(=O)N2CCN(C)CC2)cc1[N+](=O)[O-])c1ccccc1 (centres undefined),-13.0,.,23.1µM*,16.4µM*,9.1%,.
O=C(Nc1nc(C2C3CC4CC(C3)CC2C4)cs1)c1cc2cc([N+](=O)[O-])ccc2oc1=O (centres undefined),12.2,1.5%,9.2µM*,11.6µM*,14.2%,-6.9%
CCOc1cc(/C=C2\COc3ccccc3C2=O)cc(Br)c1OCC(=O)N(C)C,-103.2*,?,4.61µM*,3.66µM*,?,20µM*
CN(C(=O)CSc1nc(N)c2c3c(sc2n1)CSC(C)(C)C3)c1ccccc1,-55.0*,36.4%,16.4µM*,16.4µM*,20.6µM*,-22.3%
C=CCn1c(=O)n(C(=O)OCC)c2cc(Br)ccc21,0.0,23.8%,-16.6%,-4.1%,1.1%,-2.4%
O=C(Nc1ccc(N2CCN(C(=O)c3ccc(Cl)cc3)CC2)cc1)c1ccc(Br)o1,-69.0*,35.7%,?,?,20.6µM*,4.5%
CSCc1nnc(NC(=O)c2ccc(S(=O)(=O)N(CC(C)C)CC(C)C)cc2)o1,.,0.282µM*,.,.,-20.5%,0.631µM*
SMILES,IL1B secr inh,RORg inh,DT40 TDP1 no CPT,DT40 TDP1 CPT,ELG1 repair inh,Gal4-VP16 FLuc
CCN(CC)CCNC(=O)c1c(C)n(-c2ccccc2)c2cc(Br)c(OC)cc12,?,42.1%,18.4µM*,?,26.4%,-15.7%
O=C(NCc1ccco1)c1ccc2c(=O)n(Cc3ccco3)c(SCC(=O)N3CCCC3)nc2c1,-13.4,25.3%,?,25.9µM*,?,-2.9%
C=CCC[C@H](Cc1ccc(F)cc1)C(=O)OC[C@H](Cc1c[nH]c2ccccc12)NC(=O)[C@@H](CC=C)CC(=O)N[C@@H](CO)Cc1ccccc1,69.5,.,16.4µM*,5.8µM*,?,.
O=C(NC1CCCCCC1)c1cc2c(Cl)nc3ccccc3c2s1,.,.,-13.5%,0.0%,.,.
Cc1nn(-c2ccccc2)c(C)c1/C=N/n1c(-c2ccccc2Br)n[nH]c1=S,18.0,?,-18.6%,?,?,-8.6%
COc1cc(/C=C/C(=O)Nc2ccccc2C(F)(F)F)cc(OC)c1OC,.,-39.4%,.,.,-15.7%,-3.0%
CCCc1nc2ccc(NC(=O)c3ccco3)cc2c(=O)n1Cc1ccccc1Cl,-1.8,?,?,?,18.4µM*,-4.9%
O=C(Cn1ccc2ccccc2c1=O)NCCC(=O)N1CCN(c2cccc(C(F)(F)F)c2)CC1,-17.5,?,16.4µM*,20.6µM*,?,-21.3%
Nc1ccc(-c2nnnn2-c2ccc(N)cc2)cc1,?,1.1%[1.91 µM],-14.5%,1.3%,-4.4%,-1.2%
CCc1ccc(CNC(=O)c2ccc3c(Cl)c4c(nc3c2)CCCC4)cc1,.,.,23.1µM*,?,.,.
COc1ccc(/C=C\C(=O)Nc2ccccc2C(=O)O)cc1OC,.,?,13.3µM*,13.3µM*,.,1.12µM*
CC(=O)c1cccc(NC(=O)c2cccc3c(-c4cccc(C(N)=O)c4)coc23)c1,0.0,.,11.6µM*,9.2µM*,.,.
CC(C)Cc1nc2cc(NS(=O)(=O)N(C)C)cc(C(=O)N3CC4(C)CC3CC(C)(C)C4)c2n1C (centres undefined),.,.,?,-7.9%[9.04 µM],.,.
Cc1ccccc1OCCNc1cc(N2CCCCC2)ccc1[N+](=O)[O-],-16.8,?,?,20.6µM*,14.6%,-10.1%
COC(=O)c1ccc2nc(C3CCCCC3)c(Cc3ccc(OC)cc3C)n2c1,-29.0,.,?,?,.,.
COc1ccc(C(=O)N/N=C2\CCc3ccccc32)cc1OC,-5.7,5.7%,0.4%,-26.9%,-5.5%,0.7%
COc1ccc(CCNC(=O)CCS(=O)(=O)c2cc(Br)cc3c2N(C(C)=O)CC3)cc1OC,.,.,-12.9%,-0.8%,.,.
